Source: PubChem BioAssay AID651692 (Broad Institute, 2012)
Measured potencies and affinities stand elsewhere. The source made the active and inactive calls.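 How the source made its calls: active means fitted half-maximal concentration for loss of cell signal no higher than twice the top valid tested concentration; inconclusive means flat curve at 30 to 70% inhibition, or poor fit; inactive means flat within 30%, signal rise, or potency above limit.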

assay: MDA-MB-231 cell growth inhibition, dose response, cytotoxicity control for RAD54 inhibitor project, CellTiter-Glo luminescence, cherry-pick (AID 651692); conditions: MDA-MB-231 viability, 24 h; series mostly up to 26 µM;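 further: more negative values mean stronger loss of viable cell signal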

Structure (SMILES)	outcome
Cc1[nH]ccc2cc3nc4ccccc4c3cc12	inactive
CC(=O)Nc1cc(-c2cccc(C(=O)NCCN(C)C)c2)cn2c(-c3ccc(S(C)(=O)=O)cc3)cnc12	inactive
CCN(CC)CC(=O)Nc1cccc2c1C(=O)c1ccccc1C2=O	inactive
COc1ccc(Nc2cc(C)nc3ccc(OC)cc23)cc1	inactive
Cc1ccc(S(=O)(=O)N2CCOCC2)c(C)c1NS(C)(=O)=O	inactive
CC1CCN(CCCNC(=O)c2cc3c(Cl)nc4ccccc4c3s2)CC1	inactive
NNC(=O)c1oc2nc(-c3cccs3)cc(-c3ccco3)c2c1N	inactive
Cc1cccc2cc3c(N)c(C#N)sc3nc12	inactive
COc1ccc(Nc2nc(NCC3CCCO3)c3ccccc3n2)c(OC)c1 (centres undefined)	inactive
CCOc1cc2nc(-c3ccc(OC)c(OC)c3)nc(NCCCN3CCOCC3)c2cc1OC	inactive
Cc1cc(C)n(-c2nc(NCCN(C)C)c3c4c(sc3n2)COC(C)(C)C4)n1	inactive
CN1CCN(c2nc(-c3ccncc3)nc3ccccc23)CC1	inactive
CCCCN(C)CCNC(=S)Nc1ccc2nc(N3CCN(CC)CC3)cc(C)c2c1	inactive
CCOC(=O)c1c(CN2CCCCC2)n(C)c2cc(Br)c(OC)cc12	inactive
O=C1c2cccc3cccc(c23)C(=O)N1CCCn1ccnc1	inactive
CCN(CC)CCNC(=O)c1cc2c(-c3ccc(Cl)cc3)nn(C)c2s1	inactive
CSc1nc(SCC(N)=O)c2c3c(sc2n1)CN(C)CC3	inactive
O=c1c2ccccc2oc2cc(NCCCN3CCOCC3)ccc12	inactive
CCOC(=O)c1cnc2ccc(C)cc2c1NCCN1CCOCC1	inactive
Oc1ccccc1-c1nc(NCCN2CCOCC2)c2ccccc2n1	inactive

Structure (SMILES)	outcome
COc1ccc(C(=O)Nc2cc(C)c(NC(=O)c3ccccc3OC)cn2)cc1	inactive
Cc1ccc2[nH]c(=O)c3cc(C(=O)NCCN4CCN(C)CC4)sc3c2c1	inactive
CCc1nc(Nc2ccncc2)c2oc3ccccc3c2n1	inactive
CCCN(CCC)CCCNC(=O)c1cc2c(=O)n(C)c3ccccc3c2n1C	inactive
CCOC(=O)c1cnc2c(C)cccc2c1NCCCN1CCOCC1	inactive
CCN(CC)CC(=O)Nc1cc(N(C)C)nc2ccccc12	inactive
c1ccc(CNc2c3ccccc3nc3ccccc23)cc1	inactive
CCN1CCN(c2cc(C)c3cc(NC(=S)N4CCC5(CC4)OCCO5)ccc3n2)CC1	inactive
Nc1cc2ccncc2c2ccccc12	inactive
COc1ccc(OC)c(Nc2nc(NCCCN(C)C)nc(N)c2[N+](=O)[O-])c1	inactive
Cc1ccc(Nc2cc(C)nc3c(C)cccc23)cc1	inactive
CCN(CC)CCN1C(=O)c2cccc3cc(N)cc(c23)C1=O	inactive
Nc1ccc(-c2nc3c(ccc4ccccc43)[nH]2)cc1	inactive
c1cc2c3c(cccc3c1)C(N1CCCCC1)=N2	inactive
CN(C)CCNC(=O)c1cccc(-c2cnc3c(NC=O)cc(-c4cccs4)cn23)c1	inactive
Cc1cc(C)c2c(c1)c1nnc(SCCN3CCCCC3)nc1n2C	inactive
CN(C)CCNC(=O)c1cccc(-c2cnc3c(NC=O)cc(-c4cccc(F)c4)cn23)c1	inactive
CCN1CCCC1CNC(=O)c1cc2c(-c3cccc(OC)c3)nn(C)c2s1 (centres undefined)	inactive
C=CC(=O)Nc1ccc(N(C)c2ccnc(Nc3ccc(N4CCN(C)CC4)cc3)n2)cc1	inactive
